These results are taken from the supplement of paper PMC9694430.

Assay in all cases: thermal shift delta Tm vs DMSO control; higher = stronger stabilization (binding)
Holding throughout (conditions): 12.5 µM; protein concentration 2 µM

For test [1], the system named is LOC_OS01G01410-cb001. An outline of the steps: (§1)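 Thermal shift values come from differential scanning fluorimetry on purified rice kinase domains made in E. coli, with melting temperatures obtained from Boltzmann fits. Samples of 19.5 μl held 2 μM kinase, 100 mM potassium phosphate pH 7.5, 150 mM NaCl, 10% glycerol, 5 × SYPRO Orange and compound in DMSO, and were heated from 25°C to 95°C at 0.05°C/s. Each shift is a triplicate mean relative to the DMSO-only protein sample.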

Test [2] relates to LOC_OS01G02750-cb003. An outline of the steps: as §1
For test [3], the system named is LOC_OS01G10900-cb004. In short, it runs like this: as §1
For test [4], the system named is LOC_OS01G13800-cb001. An outline of the steps:
as §1

Test [5] concerns LOC_OS01G14860-cb001. An outline of the steps:
as §1

The test system of test [6] is LOC_OS01G21960-cb002. In short, it runs like this:
as §1

The test system of test [7] is LOC_OS01G39600-cb002. In short, it runs like this:
as §1

In test [8] the test system is LOC_OS01G48390-cb002. In short, it runs like this:
as §1

Test [9] deals with LOC_OS01G51400-cb002. An outline of the steps:
as §1

The subject of test [10] is T1, LOC_OS01G52050-cb004.
T1 sequence (whole entry): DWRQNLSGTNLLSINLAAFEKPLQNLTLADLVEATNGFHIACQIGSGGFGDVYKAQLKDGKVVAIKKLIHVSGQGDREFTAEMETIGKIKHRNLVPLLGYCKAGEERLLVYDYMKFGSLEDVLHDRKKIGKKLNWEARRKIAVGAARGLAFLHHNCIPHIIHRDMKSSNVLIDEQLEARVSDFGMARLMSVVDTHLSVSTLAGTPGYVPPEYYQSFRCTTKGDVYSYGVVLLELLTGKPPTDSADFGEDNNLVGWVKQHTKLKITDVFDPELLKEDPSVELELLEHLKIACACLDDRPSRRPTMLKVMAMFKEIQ
An outline of the steps: as §1

In test [11] the test system is LOC_OS01G57100-cb003. An outline of the steps:
as §1

Test [12] relates to LOC_OS01G60330-cb001. An outline of the steps:
as §1

The test system of test [13] is LOC_OS01G60700-cb002. An outline of the steps:
as §1

Test [14] concerns LOC_OS01G63280-cb003. In short, it runs like this:
as §1

Test [15] relates to LOC_OS01G67340-cb003. An outline of the steps:
as §1

For test [16], the system named is LOC_OS01G70970-cb002. An outline of the steps:
as §1

The test system of test [17] is LOC_OS02G07810-cb001. An outline of the steps:
as §1

Test [18] relates to LOC_OS02G08530-cb003. An outline of the steps: as §1
The test system of test [19] is LOC_OS02G14120-cb001. In short, it runs like this: as §1
In test [20] the test system is LOC_OS02G17970-cb001. In short, it runs like this:
as §1
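Further: purified Escherichia coli-expressed rice kinase domain construct.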

Turning to `Cn1ncc(Cl)c1-c1cc(C(=O)N[C@H](CN)Cc2ccc(F)c(F)c2)oc1Cl`, the “thermal shift delta Tm” value in test [1] was -0.41 °C; in test [2], 1.78 °C; in test [3] it was -0.33 °C; in test [4], 1.08 °C; in test [5], 0.15 °C; in test [6], 1.66 °C. Besides, the “thermal shift delta Tm” value is -0.06 °C in test [7]; 1 °C in [8]; 0.44 °C in test [9]; 1.06 °C in test [10]; 1.78 °C in test [11]; 0.8 °C in test [12]. Moreover, the “thermal shift delta Tm” value turned out to be 1.33 °C in test [13]; 0.28 °C in [14]; 0.45 °C in test [15]; 0.03 °C in [16]; 0.82 °C in [17]; 0.49 °C in [18]. Moreover, the “thermal shift delta Tm” value was 0.41 °C in test [19] and 1.67 °C in [20].
For the compound `COc1cc2ncnc(Oc3cccc(NC(=O)Nc4cc(C(C)(C)C(F)(F)F)on4)c3)c2cc1OC`, the “thermal shift delta Tm” value in [1] was 0.82 °C; in [2], 1.07 °C; in test [3], 0.12 °C; in test [4] it was 0.13 °C; in [5], 0.91 °C; in test [6], 0.64 °C. Further, the “thermal shift delta Tm” value in test [7] was found to be 0.02 °C; in test [8], 0.73 °C; in test [9], 0.35 °C; in test [10], 0.75 °C; in test [11] it was 1.91 °C; in [12] it was 0.64 °C. In addition, the “thermal shift delta Tm” value was 0.86 °C in [13]; 1.66 °C in test [14]; 0.78 °C in test [15]; 0.38 °C in test [16]; 0.77 °C in [17]; 1.04 °C in [18]. For the same compound, the “thermal shift delta Tm” value was determined as 1.43 °C in test [19] and 0.45 °C in test [20].
Consider `O=c1nc(N2CCOCC2)oc2c(-c3cccc4c3sc3ccccc34)cccc12`, for which the “thermal shift delta Tm” value in test [1] is 0.12 °C; in test [2] it was -0.86 °C; in test [3], 3.3 °C; in [4] it was -0.44 °C; in test [5], 0.6 °C; in [6] it was 0.45 °C. The “thermal shift delta Tm” value in [7] is -0.5 °C; in test [8] it was 0.27 °C; in test [9], -0.4 °C; in [10], 1.17 °C; in [11], 1.63 °C; in test [12], -0.13 °C. Besides, the “thermal shift delta Tm” value in test [13] was -0.9 °C; in test [14], -1.32 °C; in test [15], -1.09 °C; in test [16], -0.38 °C; in test [17] it was -1.31 °C; in [18] it was 0.23 °C. Moreover, the “thermal shift delta Tm” value was 0.11 °C in [19] and -0.76 °C in test [20].
Take `O=C(NOCC1CC1)c1ccc(F)c(F)c1Nc1ccc(I)cc1Cl`: the “thermal shift delta Tm” value in [1] came to 1.01 °C; in test [2], 11.3 °C; in test [3], 1.62 °C; in test [4], 0.71 °C; in test [5], 1.37 °C; in test [6], 1.16 °C. The “thermal shift delta Tm” value in test [7] stood at 1.41 °C; in [8] it was 1.28 °C; in test [9] it was 0.54 °C; in test [10], 2.25 °C; in [11] it was 2.41 °C; in test [12] it was 2.82 °C. Besides, the “thermal shift delta Tm” value in test [13] came to 2.16 °C; in test [14], 0.93 °C; in test [15] it was 0.18 °C; in [16], 1.09 °C; in test [17] it was 1.23 °C; in [18] it was 1.11 °C. Besides, the “thermal shift delta Tm” value in test [19] was 1.97 °C; in test [20], 1.54 °C.
As for `CNC(=O)c1nn(C)c2c1C(C)(C)Cc1cnc(Nc3ccc(N4CCN(C)CC4)cc3)nc1-2`, the “thermal shift delta Tm” value in test [1] is 2.97 °C; in test [2] it was 4.29 °C; in test [3], 7.64 °C; in [4] it was -1.53 °C; in test [5], 0.36 °C; in [6], 1.9 °C. Moreover, the “thermal shift delta Tm” value is 0.04 °C in test [7]; 1.65 °C in test [8]; 0.17 °C in test [9]; 5.55 °C in [10]; 1.59 °C in test [11]; 0.33 °C in test [12]. Besides, the “thermal shift delta Tm” value was 0.69 °C in test [13]; -0.14 °C in test [14]; 1.14 °C in test [15]; 0.87 °C in test [16]; 0.68 °C in [17]; 1.93 °C in test [18]. Further, the “thermal shift delta Tm” value in test [19] came to 4.82 °C; in test [20], 0.05 °C.
Take `CCN1CCN(Cc2ccc(-c3cc4c(N[C@H](C)c5ccccc5)ncnc4[nH]3)cc2)CC1`: the “thermal shift delta Tm” value in test [1] is 3.01 °C; in test [2], 0.66 °C; in test [3] it was 3.11 °C; in test [4] it was 0.28 °C; in test [5], 0.24 °C; in test [6], 0.28 °C. The “thermal shift delta Tm” value in test [7] was 2.27 °C; in [8] it was 0.54 °C; in [9], 0.24 °C; in test [10] it was 0.44 °C; in test [11], 0.7 °C; in [12], 1.5 °C. Also, the “thermal shift delta Tm” value was 0.28 °C in [13]; 0.52 °C in test [14]; -0.08 °C in test [15]; 0.5 °C in test [16]; 1.12 °C in test [17]; 0.67 °C in test [18]. Moreover, the “thermal shift delta Tm” value in [19] stood at 3.81 °C; in [20] it was 0.8 °C.
Turning to `COc1c(C)c(C(=O)c2ccc(N)c(C(=O)O)c2)n2ccccc12`, the “thermal shift delta Tm” value is 0.21 °C in [1]; 1.05 °C in [2]; 0.42 °C in test [3]; -0.23 °C in test [4]; 0.24 °C in test [5]; 0.79 °C in [6]. Further, the “thermal shift delta Tm” value was -11.6 °C in test [7]; 0.46 °C in test [8]; 0.21 °C in [9]; 0.12 °C in [10]; 1.57 °C in test [11]; 0.95 °C in test [12]. For the same compound, the “thermal shift delta Tm” value in [13] was 1.12 °C; in test [14], -0.1 °C; in test [15], -0.08 °C; in [16] it was 0.36 °C; in test [17] it was 0.92 °C; in [18] it was 0.95 °C. Further, the entries for the “thermal shift delta Tm” value in test [19] and in [20] were -0.55 °C and 1.28 °C, respectively.
